Source: ChEMBL document CHEMBL4513146, “CO-ADD screening of Karazin Kharkiv National University (Ukraine) compounds”
Potency and affinity values are given separately.

Assays:
[1] = tested on: Staphylococcus aureus; conditions: Concentration 32 ug.mL-1;; ASSAY_TEST Inhibition of Bacterial Growth; detection method Absorption (OD600); MEDIA CAMHB; plate type 384well; NBS; CORNING #3640; time 18 hr
[2] = tested on: Escherichia coli; conditions: Concentration 32 ug.mL-1;; ASSAY_TEST Inhibition of Bacterial Growth; detection method Absorption (OD600); MEDIA CAMHB; plate type 384well; NBS; CORNING #3640; time 18 hr

Compound	Inhibition [1] [%]	Inhibition [2] [%]
CCc1nnc2c(S(=O)(=O)N(Cc3ccccc3F)c3ccc(F)cc3)cccn12	1.79	-1.76
COC(=O)c1ccc(NC(=O)Cn2nc3ccc(Sc4ccc(C)cc4)nn3c2=O)cc1	10.91	-1.06
COc1cc(NC(=O)Cn2nc3c(N4CCCC4)nccn3c2=O)cc(OC)c1	5.55	-2.57
Cc1nnc2ccc(S(=O)(=O)N(Cc3ccccc3F)c3cccc(Cl)c3)cn12	2.13	-7.6
Cc1nnc2c(S(=O)(=O)N(Cc3ccccc3Cl)c3ccc(F)c(F)c3)cccn12	38.47	-6.82
CCOC(=O)c1cccc(NC(=O)CSc2nnc3ccc(C(=O)Nc4cccc(F)c4)cn23)c1	5.02	-5.71
Cc1ccc(NC(=O)Cn2nc3ccc(SC(C)(C)C)nn3c2=O)c(C)c1	13	-1.14
CCOC(=O)c1cccc(NC(=O)CSc2nc3ccccc3n3c(C(C)C)nnc23)c1	7.87	-1.12
CC(C)(C)Sc1ccc2nn(CC(=O)Nc3ccccc3C(F)(F)F)c(=O)n2n1	6.28	-2.49
CCOc1ccc(NC(=O)Cn2nc3c(N4CCCC4)nccn3c2=O)cc1	0.84	-1.53
COc1ccc(CNC(=O)Cn2nc3c4cc(-c5ccc(Cl)cc5)nn4ccn3c2=O)cc1	6.34	4.2
COc1cc(NC(=O)Cn2nc3n(CCc4ccccc4)c(=O)c4ccccc4n3c2=O)cc(OC)c1	8.09	-2.27
Cc1ccc(Oc2nccn3c(=O)n(CC(=O)Nc4ccc5c(c4)OCO5)nc23)cc1	6.26	-6.61
CCc1ccc(NC(=O)CSc2nnc3ccc(C(=O)Nc4cccc(F)c4)cn23)cc1	9.49	-4.13
COc1ccc(-c2nc(CSc3nc4ccccc4n4c(C(C)C)nnc34)c(C)o2)cc1	-9.17	-2.62
CCc1ccc(N(Cc2ccccc2)S(=O)(=O)c2cccn3c(C)nnc23)cc1	11.03	-3.19
NC(=O)C1CCN(C(=O)CCc2nnc3c(N4CCCCC4)nc4ccccc4n23)CC1	14.39	0.84
CCCN(C)c1nccn2c(=O)n(CC(=O)Nc3cccc(C(F)(F)F)c3)nc12	6.48	3.02
COc1ccccc1CNC(=O)Cn1nc2c(N3CCCCCC3)nccn2c1=O	17.1	-0.92
Cc1cccc(N(Cc2ccccc2)S(=O)(=O)c2cccn3c(C)nnc23)c1	19.49	-3.05
CCC(Sc1nnc2c(=O)n(-c3cccc(OC)c3)ccn12)C(=O)Nc1cc(C)ccc1C (configuration not stated)	5.06	-5.33
CCOc1ccccc1NC(=O)Cn1nc2c(Sc3ccc(C)cc3C)nccn2c1=O	2.42	0
CCOc1ccc(-c2nc(CSc3nc4ccccc4n4c(C)nnc34)c(C)o2)cc1	7.53	1.84
Cc1nnc2ccc(S(=O)(=O)N(Cc3ccccc3)c3ccc(Cl)cc3)cn12	1.7	-13.98

Compound	Inhibition [1] [%]	Inhibition [2] [%]
CCCc1nnc2c(=O)n(CC(=O)Nc3ccc(C#N)cc3)c3ccccc3n12	8.01	-1.86
CCc1ccccc1Sc1nccn2c(=O)n(CC(=O)Nc3cc(C)ccc3C)nc12	15.04	0.5
CCC(Sc1nnc2c(=O)n(-c3ccccc3)ccn12)C(=O)Nc1ccc(OC)cc1OC (configuration not stated)	10.76	0.69
Cc1ccc(NC(=O)Cn2nc3c(SCc4ccc(Cl)cc4)nccn3c2=O)cc1F	5.52	0.08
COc1ccc(NC(=O)c2ccc3nn(CC(=O)Nc4ccc(C(F)(F)F)cc4)c(=O)n3c2)cc1	9.76	-5.89
COc1cc(NC(=O)Cn2nc3c(Oc4ccccc4)nccn3c2=O)cc(OC)c1OC	13.24	1.16
Cc1ccc(Sc2nccn3c(=O)n(CC(=O)Nc4c(C)cc(C)cc4C)nc23)c(C)c1	17.35	1.82
Cc1cc2nn(CC(=O)NCc3ccco3)c(=O)n2c(Nc2ccc(C)c(F)c2)n1	0.2	-8.01
Cc1cc(C)cc(Nc2nc(C)cc3nn(CC(=O)Nc4ccccc4)c(=O)n23)c1	4.32	-6.45
O=c1c2sccc2n2c(=O)n(Cc3cccc(F)c3)nc2n1Cc1cccs1	-6.6	-12.16
CC(=O)c1ccc(NC(=O)Cn2nc3c(Sc4ccc(C)cc4C)nccn3c2=O)cc1	-12.01	-21.11
CCc1ccc(N(Cc2cccc(OC)c2)S(=O)(=O)c2cccn3c(C)nnc23)cc1	-1.7	-9.35
C=Cc1ccc(CSc2nnc3c(=O)n(-c4cccc(OC)c4)ccn23)cc1	15.25	-3.1
COc1ccc(NC(=O)Cn2nc3ccc(SCc4ccc(Cl)cc4)nn3c2=O)cc1OC	0.34	-7.61
CCCCOc1ccc(-c2cc3c4nnc(SCC(=O)Nc5cc(C)ccc5OC)n4ccn3n2)cc1	-29	-22.73
CCCCc1ccc(NC(=O)Cn2nc3ccc(-c4ccc(C)c(C)c4)nn3c2=O)cc1	7.91	-1.54
COC(=O)c1sccc1NC(=O)Cn1nc2c(Oc3ccc(C)cc3)nc3ccccc3n2c1=O	6.43	0.18
O=C(Cn1nc2c3cc(-c4ccccc4)nn3ccn2c1=O)N1CCN(c2ccccc2F)CC1	4.61	-0.58
Cc1ccc(NC(=O)c2ccc3nnc(SCC(=O)Nc4ccc(F)cc4)n3c2)cc1	14.37	5.45
CCN(C(=O)Cn1nc2cc(C)nc(Nc3ccc(C)c(F)c3)n2c1=O)c1ccccc1	15.67	-1.02
CCCCn1c(=O)c2sccc2n2c(SCc3cccc(C(F)(F)F)c3)nnc12	-1.51	-8.66
COc1ccc(-c2cc3c4nn(CC(=O)Nc5ccc(F)cc5)c(=O)n4ccn3n2)cc1	-1.37	-7.82
CC(C)CCn1c(=O)c2ccc(C(=O)NC3CCCC3)cc2n2c(=S)[nH]nc12	-2	-7.9
Cc1cc(C)cc(NC(=O)CSc2nnc3c(=O)n(-c4ccc(Br)cc4)ccn23)c1	9.26	-3.09

Compound	Inhibition [1] [%]	Inhibition [2] [%]
CCc1nnc2ccc(S(=O)(=O)N(Cc3ccccc3)c3ccccc3)cn12	5.6	-2.89
Cc1ccc(-c2ccc3nnc(CCC(=O)NCc4ccc(C(F)(F)F)cc4)n3n2)cc1C	17.72	1.8
CCc1nnc2ccc(S(=O)(=O)N(Cc3ccc(F)cc3)c3ccc(OC)cc3)cn12	6.39	-3.2
COc1ccc(C(=O)CSc2nnc3c(=O)n(-c4ccc(F)cc4)ccn23)cc1	13.68	-0.44
O=C(CSc1nnc2c(=O)n(-c3ccc(Br)cc3)ccn12)Nc1cccc(Cl)c1	2.58	-6.43
Cc1ccc2c(c1)N(C(=O)Cn1nc3ccc(SCc4ccc(Cl)cc4)nn3c1=O)CCO2	2.18	-5.63
CC(C)NC(=O)CSc1nnc2c(=O)n(Cc3ccc(F)cc3)ccn12	-0.55	-7.51
COc1ccc(NC(=O)Cn2nc3c4cc(-c5ccc(F)cc5)nn4ccn3c2=O)c(OC)c1	8.82	-0.75
Cc1cccc(C)c1NC(=O)Cn1nc2c(N3CCSCC3)nc3ccccc3n2c1=O	-9.27	-7.41
Cc1ccc(-c2cc3c4nn(CC(=O)NC5CCCC5)c(=O)n4ccn3n2)cc1C	-0.99	-0.5
CCOc1ccc(-n2ccn3c(SCC(N)=O)nnc3c2=O)cc1	8.32	3.76
CCc1cccc(NC(=O)Cn2nc3c(Sc4ccc(C)cc4C)nccn3c2=O)c1	-6.82	-19.78
COc1cccc(-n2ccn3c(-c4ccc([N+](=O)[O-])cc4)nnc3c2=O)c1	5.77	-8.12
Cc1cc(C)cc(Nc2nc(C)cc3nn(CC(=O)NC4CCCC4)c(=O)n23)c1	11.66	0.01
Cc1nc(-c2ccccc2)cc2nn(CC(=O)Nc3ccc4c(c3)OCO4)c(=O)n12	14.7	-4.44
Cc1ccc(NC(=O)Cn2nc3c(N4CCCC(C)C4)nccn3c2=O)cc1C (configuration not stated)	-5.07	-2.82
CCc1nnc2c(S(=O)(=O)N(Cc3ccccc3C)c3ccc(Cl)cc3)cccn12	-22.93	-4.88
Cc1cc2nn(CC(=O)Nc3ccc(F)cc3)c(=O)n2c(Nc2ccccc2C)n1	11.27	1.51
COc1ccccc1NC(=O)Cn1nc2c3c4c(sc3ncn2c1=O)CCCC4	0.74	-4.22
Cn1c(=O)c2sccc2n2c(=O)n(Cc3cccc(Br)c3)nc12	14.17	0.53
O=C(Cn1nc2ccc(-c3ccc(Cl)cc3)nn2c1=O)Nc1ccccc1	-4.65	-11.42
COC(=O)c1cccc(NC(=O)Cn2nc3ccc(-c4ccccc4)nn3c2=O)c1	-7.92	-13.96
COc1cc(NC(=O)Cn2nc3c(Oc4ccccc4)nccn3c2=O)cc(OC)c1	11.4	1.31
